High-throughput results deposited in PubChem BioAssay by National Center for Advancing Translational Sciences (NCATS).
HTT promoter inh: inhibitors of huntingtin promoter activity | actives 0.93% (n = 48,000) | HEK293 HTT promoter firefly luciferase reporter, 24 h | Potency, µM (highest dose often 57.5 µM), for the others: at the top dose activity change, negative = inhibition, actives largely listed as inhibitors; note: potency is the fitted concentration of half-maximal effect; nearly all actives have a fitted effect of over 50% in size
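Firefly luciferase readout (Dual-Glo, 10 min RT) after 24 h, 37 °C compound exposure (final up to 57.5 uM) of HEK293 reporter cells cultured 24 h beforehand; PTC124 at 50 uM final as control inhibitor; activity scaled vehicle 0%, zero RLU -100%.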
GPR32 ag: activates human resolvin D1 receptor GPR32; O75388; CHO-K1 GPR32 beta-arrestin PathHunter luminescence, 90 min; zero percent set by DMSO-only wells; activation, % at 76.9 µM; actives 2.5% (n = 48,000);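 active = activation of at least 60% and not above a set upper limit, about 1 call in 100 departs from these limits; inconclusive = activation of 40% to 60%, or above that upper limit; inactive = activation under 40%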; note: 0% is about no effect
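Readings come from a cell-based beta-arrestin complementation format: CHO-K1 GPR32 stable cells (2,500/well) treated 90 min with compounds, then beta-Gal substrate added for 1 h before chemiluminescence imaging.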
FH mod: Identification of activators of human fumarate hydratase by quantitative high-throughput screening | Fumarate hydratase, mitochondrial (Homo sapiens), P07954 | FH coupled MDH/diaphorase resazurin fluorescence, 15 min | Potency, µM (highest dose often 79.9 µM), for the others: top-dose activity change, negative = inhibition, actives largely listed as inhibitors | actives 0.22% (n = 54,000); note: potency is the fitted concentration of half-maximal effect; % is set by controls: 0 for no effect and ±100 for the full control effect; the screen sought activators but most active calls are inhibition curves; nearly all actives have a fitted effect of over 45% in size
NTMT1 inh: NTMT1 methyltransferase inhibition; actives 2.5% (n = 59,000); AID 1645870; Potency, µM (titrated, usually from 114 µM), for inactives: at the top dose activity change, negative = inhibition, usual class: inhibitors; NTMT1 MTase-Glo SAH luminescence, purified enzyme;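 note: potency is the fitted concentration of half-maximal effect; plate controls were DMSO vehicle for no effect and no enzyme for full effect; nearly all actives have a fitted effect of over 65% in size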
HTT-AS act: activators of huntingtin-antisense promoter activity. HEK293 HTT-AS promoter firefly luciferase reporter, 24 h; response scale: percent change from vehicle, -100% = no light. actives 0.24% (n = 48,000). Potency, µM (top dose mostly 57.5 µM), for the others: at the top dose activity change, positive = activation, usual class: activators. AID 1508624; note: potency is the fitted concentration of half-maximal effect; nearly all actives have a fitted effect of over 55% in size
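HEK293 Fluc reporter, 2,500 cells/well, 24 h pre-culture; cpds up to 57.5 uM final, 24 h 37 degrees C; Dual-Glo, 10 min RT; normalized vehicle = 0%, zero RLU = -100%.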
CLK4 inh-1: inhibits human CLK4 kinase in Kinase-Glo confirmation. shares compounds with NTMT1 inh. recombinant Clk4, Kinase-Glo ATP luminescence, 4.5 h. Potency, µM (doses to about 76.9 µM), for the others: at the top dose activity, negative = inhibition, most hits filed as inhibitors. actives 90% (n = 90). AID 493204
CLK4 inh-2: blocks human CLK4 kinase in radiometric assay; shares compounds with NTMT1 inh; Reaction Biology kinase assay, 10 uM ATP; Potency, µM, actives largely listed as inhibitors; actives 100% (n = 65); calls by dose curve
DYRK1A inh: inhibitors of human DYRK1A kinase. AID 504424. Potency, µM, hits mostly inhibitors. Reaction Biology kinase assay, 10 uM ATP. actives 90% (n = 65). shares compounds with NTMT1 inh;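 active = compounds that showed inhibition of Dyrk1a and received a fitted potency; inactive = compounds that showed no inhibition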
CLK2 RBC: blocks human CLK2 kinase in radiometric assay; shares compounds with NTMT1 inh; Reaction Biology kinase assay, 10 uM ATP; Potency, µM, most hits filed as inhibitors; actives 90% (n = 65);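 active = compound that inhibits Clk2 kinase in the dose series, with an IC50 potency reported; inactive = no inhibition seen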
CLK3 RBC: CLK3 kinase inhibition. shares compounds with NTMT1 inh. recombinant CLK3 kinase assay, 10 uM ATP. Potency, µM, actives largely listed as inhibitors. actives 40% (n = 65);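 active = compounds that inhibited Clk3 enough in the ten-dose series to give a half-maximal potency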
DYRK1B inh: DYRK1B kinase inhibition; shares compounds with NTMT1 inh; Recombinant Dyrk1b kinase assay, 10 uM ATP; Potency, µM, hits mostly inhibitors; actives 80% (n = 65);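 active = compounds whose dose response shows an inhibitor phenotype against the kinase Dyrk1b; inactive = compounds showing no inhibitor phenotype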
CLK1 RBC: blocks human CLK1 kinase activity; shares compounds with NTMT1 inh; recombinant Clk1 kinase assay, 10 uM ATP; Potency, µM, actives largely listed as inhibitors; actives 90% (n = 65); AID 504430;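 active = compounds that block the splicing kinase Clk1 enough to give a fitted half-inhibition concentration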
Sfp qHTS opt: Sfp PPTase inhibition, chemistry optimization | shares compounds with NTMT1 inh | purified Sfp PPTase enzyme activity, qHTS | Potency, µM (highest dose often 114 µM), for the others: at the top dose activity change, negative = inhibition, most hits filed as inhibitors | actives 78% (n = 230)
HM489 growth: Sfp PPTase inhibitors: growth inhibition of B. subtilis HM489; B. subtilis HM489 (acpS-) growth, BacTiter-Glo, 5 h; Potency, µM (series often up to 114 µM), without a hit: at the highest dose activity change, negative = inhibition, most hits filed as inhibitors; actives 50% (n = 220); shares compounds with NTMT1 inh
Sfp PPTase gel: Sfp PPTase inhibition, gel-based detection. shares compounds with NTMT1 inh. purified Sfp PPTase, gel-based product detection. Potency, µM (highest dose often 250 µM), without a hit: top-dose activity change, negative = inhibition, most hits filed as inhibitors. actives 54% (n = 220)
Sfp SAR2: inhibitors of Bacillus subtilis Sfp PPTase, SAR round 2; actives 87% (n = 230); AID 602370; purified Sfp enzyme, PPTase activity, qHTS; Potency, µM (top dose mostly 57.1 µM), inactives show at the top dose activity change, negative = inhibition, actives largely listed as inhibitors; shares compounds with NTMT1 inh
HSD17B4 counter: inhibits human HSD17B4, off-target for HPGD inhibitors; shares compounds with NTMT1 inh; Potency, µM (titrated, usually from 57.1 µM), inactives show at the top dose activity change, negative = inhibition, most hits filed as inhibitors; purified HSD17B4, estradiol/NAD+, NADH fluorescence; actives 10% (n = 230)
Target sequence (P51659 whole entry, looked up): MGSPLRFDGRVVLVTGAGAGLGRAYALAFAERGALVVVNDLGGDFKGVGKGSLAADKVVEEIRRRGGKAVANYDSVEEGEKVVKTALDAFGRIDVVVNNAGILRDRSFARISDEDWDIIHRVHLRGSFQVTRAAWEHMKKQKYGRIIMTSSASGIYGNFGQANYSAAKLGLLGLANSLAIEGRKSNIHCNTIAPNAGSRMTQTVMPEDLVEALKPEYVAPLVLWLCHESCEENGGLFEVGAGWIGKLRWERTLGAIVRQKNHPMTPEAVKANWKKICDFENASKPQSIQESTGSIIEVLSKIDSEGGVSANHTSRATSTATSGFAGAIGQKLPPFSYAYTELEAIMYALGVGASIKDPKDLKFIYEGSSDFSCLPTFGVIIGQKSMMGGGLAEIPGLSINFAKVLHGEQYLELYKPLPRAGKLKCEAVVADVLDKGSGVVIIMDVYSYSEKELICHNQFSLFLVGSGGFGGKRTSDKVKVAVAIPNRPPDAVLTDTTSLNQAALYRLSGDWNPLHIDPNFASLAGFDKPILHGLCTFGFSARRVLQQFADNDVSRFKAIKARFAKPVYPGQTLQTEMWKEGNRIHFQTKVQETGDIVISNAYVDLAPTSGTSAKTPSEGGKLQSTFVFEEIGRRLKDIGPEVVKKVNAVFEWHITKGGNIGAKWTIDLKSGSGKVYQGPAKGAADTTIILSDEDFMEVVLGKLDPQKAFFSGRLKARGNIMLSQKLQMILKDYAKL
ALDH1A1 counter: counter-screen for HPGD inhibitors: human ALDH1A1 inhibition; shares compounds with NTMT1 inh; recombinant ALDH1A1, NADH fluorescence, propionaldehyde/NAD+; actives 93% (n = 230); Potency, µM (series often up to 57.1 µM), without a hit: top-dose activity change, negative = inhibition, hits mostly inhibitors
NNMT counter: counter-screen for NTMT1 inhibitors: human NNMT inhibition. shares compounds with NTMT1 inh. NNMT MTase-Glo luminescence, SAH detection. Potency, µM (doses to about 57.1 µM), for inactives: top-dose activity, negative = inhibition, usual class: inhibitors. actives 10% (n = 120)
* hit, by the source's call; i = inactive; ? = inconclusive; · = no result shown; ! = not active in a repeat; [ ] = another dose, or the depositor's remark. This is a sample that favours compounds with a hit; in the whole collection about 4.7% have one here. Unless noted, calls come from the whole dose curve; as a rule, active = well fitted curve in the direction sought with a large enough effect; inconclusive = small, poorly fitted or top-dose-only effect, or another doubt; inactive = no such curve, though single readings can be large; an effect the other way counts as inactive or inconclusive.

SMILES | HTT promoter inh | GPR32 ag | FH mod | NTMT1 inh | HTT-AS act | NNMT counter | others
Cc1cccc(N(C)c2nc3ccc(C)cc3n3nnnc23)c1 | · | -24 | · | · | · | ·
Cc1ccc(-n2ncc3c(N(CCO)Cc4ccccc4)ncnc32)cc1 | 9% | -6 | -11% | -9% | ? | ·
Cc1ccsc1CN(C)c1ncnc2ccc(-c3ccc([C@@H](C)O)o3)cc12 | · | · | · | 8.9µM*! | · | · | CLK4 inh-1=0.16µM*
COc1ccc(-c2cc(-c3ccccc3)nc3c2COc2ccc(F)cc2-3)cc1 | -9% | 8 | -3% | 13% | -9% | ·
Cc1ccc(NC(=O)N2CCN(c3ccc(Cl)c(Cl)c3)CC2)cc1 | ? | -3 | -27% | 1% | -31% | ·
O=C(O)c1ccc(-c2ccc3ncnc(NCc4nccs4)c3c2)o1 | · | · | · | 0%[57.5 µM] | · | · | CLK4 inh-1=0.92µM*;CLK4 inh-2=1.9*;DYRK1A inh=41µM*;CLK2 RBC=27µM*;CLK3 RBC=i;DYRK1B inh=18µM*;CLK1 RBC=39µM*
COC(=O)c1ccc([C@@H]2Nc3c(cccc3C(F)(F)F)[C@@H]3C=CC[C@@H]32)cc1 | -24% | -24 | -5% | 3% | -8% | ·
O=C(O)c1ccc(-c2ccc3ncnc(NCC4CCCO4)c3c2)o1 (centres undefined) | · | · | · | -4% | · | · | CLK4 inh-1=0.82µM*;CLK4 inh-2=3.4*;DYRK1A inh=30µM*;CLK2 RBC=20µM*;CLK3 RBC=i;DYRK1B inh=12µM*;CLK1 RBC=44µM*
COc1ccc(-n2cnc3cc(C(=O)N4CCCCC4)ccc32)cc1 | · | · | · | ? | · | · | HSD17B4 counter=-21%;ALDH1A1 counter=1.4µM*
CC(C)c1ccc(NS(=O)(=O)c2ccc3[nH]cc(C(=O)NC4CCCCC4)c(=O)c3c2)cc1 | 15% | 0 | ? | -3% | -2% | ·
c1csc(CNc2ncnc3ccc(-c4ccc5c(c4)OCO5)cc23)n1 | · | · | · | 12% | · | · | CLK4 inh-1=0.046µM*;CLK4 inh-2=0.05*;DYRK1A inh=0.07µM*;CLK2 RBC=0.41µM*;CLK3 RBC=3.5µM*;DYRK1B inh=0.45µM*;CLK1 RBC=0.18µM*
Cc1ccnc(NC(=S)N2CCN(c3ccc(N)cc3)CC2)c1 | · | · | · | ? | · | · | Sfp qHTS opt=?;HM489 growth=?;Sfp PPTase gel=-46%;Sfp SAR2=10µM*;HSD17B4 counter=?;ALDH1A1 counter=9.6µM*
Cc1ccc(-c2nc3n(n2)C(=O)CC(c2ccc(Cl)cc2)S3)cc1 (centres undefined) | 4% | 41 | -8% | 3% | 5% | ·
N#Cc1ccc2[nH]cc(CCCCN3CCN(c4ccc5oc(C(N)=O)cc5c4)CC3)c2c1 | · | · | -8% | 1%[57.5 µM] | · | ·
CC(C)c1cc2c(c(O)c1O)[C@@]13CCCC(C)(C)[C@@H]1[C@H](OC3=O)C2=O | · | · | ? | -10%[29.8 µM] | · | ?
FC(F)(F)c1cccc(N2CCN(C(=S)Nc3ncnc4ccccc34)CC2)c1 | · | · | · | ? | · | · | Sfp qHTS opt=?;HM489 growth=5.9µM*;Sfp PPTase gel=?;Sfp SAR2=9.1µM*;HSD17B4 counter=?;ALDH1A1 counter=6.8µM*
c1coc(CNc2ncnc3ccc(-c4ccc5c(c4)OCO5)cc23)c1 | · | · | · | · | · | · | CLK4 inh-1=0.037µM*;CLK4 inh-2=0.079*;DYRK1A inh=0.084µM*;CLK2 RBC=0.3µM*;CLK3 RBC=2.6µM*;DYRK1B inh=0.53µM*;CLK1 RBC=0.19µM*
CC/C(=C(\c1ccc(O)cc1)c1ccc(OCCNC)cc1)c1ccccc1 | · | · | -11% | 22µM* | · | ?
Cc1cc(C)nc(NC(=S)N2CCN(S(=O)(=O)c3cccc(C(F)(F)F)c3)CC2)c1 | · | · | · | ? | · | · | Sfp qHTS opt=2.4µM*;HM489 growth=?;Sfp PPTase gel=-29%;Sfp SAR2=0.81µM*;HSD17B4 counter=-18%;ALDH1A1 counter=22µM*
Cc1cccc(CNc2ccnc(-c3ccc(C(F)(F)F)cc3)n2)c1 | · | · | · | 15% | · | ·
Cc1cc(N2CCOCC2)cc2[nH]c(-c3c(NC[C@@H](O)c4cccc(Cl)c4)cc[nH]c3=O)nc12 | ? | · | ? | ? | -39% | ?
CCC(C)(Oc1ccc(C2(c3ccc(OC(C)(CC)C(=O)O)cc3)CCCCC2)cc1)C(=O)O (centres undefined) | 13% | 5 | -17% | 18% | 6% | ·
CCOC(=O)c1ccccc1NC(=O)CSc1ccc(-c2sc(-c3ccccc3)nc2C)nn1 | -6% | -11 | -13% | -13% | -6% | ·
Cc1cc(C)nc(NC(=S)N2CCN(c3ccc(N4CCCC4)nn3)CC2)c1 | · | · | · | ? | · | · | Sfp qHTS opt=?;HM489 growth=?;Sfp PPTase gel=13µM*;Sfp SAR2=5.8µM*;HSD17B4 counter=27µM*;ALDH1A1 counter=19µM*
